Screening data as filed in PubChem.
V-ATPase pH – regulators of yeast V-ATPase proton pumping, primary screen, pHLuorin cytosolic pH fluorescence; S. cerevisiae; response, % at 10 µM; 350,000 tested, 0.37% active; in the data active means response mostly above about 7.3%, no sharp cut-off; inactive means mostly below about 5.4%; further: actives read high
tim10-1 inh – growth inhibitors of tim10-1 mutant yeast, primary screen, luminescence, uHTS; S. cerevisiae tim10-1 ts strain growth, BacTiter-Glo, 24 h; inhibition, % at 20 µM; 330,000 tested, 2.2% active;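 active means inhibition of at least 40%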;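 further: mutant grown at 25 °C; 0% = DMSO wells with yeast and 100% = wells holding no yeast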
TIM10 inh – growth inhibitors of isogenic TIM10 control yeast, primary screen, counter-screen for tim10-1 yeast inhibitor project, luminescence, uHTS; S. cerevisiae TIM10 strain growth, BacTiter-Glo luminescence, 24 h; inhibition, % at 10 µM; 330,000 tested, 1.4% active; AID 463195, 2010;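 active means inhibition of 40% or more at the single tested concentration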;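 further: wild-type TIM10 isogenic control strain grown at permissive 25 °C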
SKKanGAS inh – S. pyogenes SKKanGAS growth inhibitors in kanamycin, primary screen, streptokinase expression inhibitor project, SKKanGAS strain, BacTiter-Glo luminescence; 300,000 tested, 1.3% active; inhibition, % at 7.5 µM; 6 h; AID 1662, 2009;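 active means mean replicate score, as percent of positive control median, at least 50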;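 further: strain carries kanamycin resistance gene driven by streptokinase promoter and grows in 40 µg/ml kanamycin; loss of luminescence reflects streptokinase promoter inhibition or plain growth inhibition; 0% = median of DMSO wells and 100% = positive control at its reference dose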
PfHsp90 yeast 2 – growth inhibition of PfHsp90-expressing yeast, primary screen, antimalarial PfHsp90 inhibitor project, S. cerevisiae, BacTiter-Glo luminescence, single point, set 2; BacTiter-Glo ATP, 48 h; yeast lacking PDR1 and PDR3 efflux regulators; 310,000 tested, 0.32% active; inhibition, % at 9.4 µM; AID 504621, 2011;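 active means every replicate shows inhibition above about 80%, whatever the replicate mean, limit read from the data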;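 further: 0% = DMSO neutral controls and 100% = 20 µM radicicol positive controls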
tim23-1 inh – growth inhibitors of tim23-1 mutant yeast, primary screen, luminescence, uHTS; S. cerevisiae tim23-1 growth, BacTiter-Glo luminescence, 24 h; inhibition, % at 20 µM; 330,000 tested, 1.3% active; AID 463212, 2010;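 active means growth inhibition of the mutant yeast at or above 50%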;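 further: temperature-sensitive mutant grown at 25 °C; plate controls were DMSO-treated mutant yeast for no effect and medium wells lacking yeast for full effect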
tim10-1 confirm – growth inhibitors of tim10-1 mutant yeast, confirmation, single concentration, luminescence, S. cerevisiae; 7,400 tested, 56% active; S. cerevisiae tim10-1 ts strain growth, BacTiter-Glo, 24 h; shares compounds with tim10-1 inh; inhibition, % at 20 µM;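 active means inhibition of yeast growth at or above a set limit in either of two repeat tests at 20 µM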;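 further: tim10-1 mutant grown at permissive 25 °C to find synthetic lethal compounds; 0% = DMSO yeast wells and 100% = medium wells without yeast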
* marks the source's active call; other numbers are inactive results. Compounds with a hit are over-represented: about 4.6% of the library has one in this group of screens.

For Cc1ccc2cc(CN(CCN(C)C)C(=S)Nc3ccccc3)c(=O)[nH]c2c1C the results were V-ATPase pH -3, tim10-1 inh 40*, TIM10 inh 11, SKKanGAS inh 0, tim23-1 inh 36 and tim10-1 confirm 18.
`O=C(NCCNC(=O)c1ccc(-c2cc(Cl)ccc2Cl)o1)c1cnccn1` gave V-ATPase pH -1.
`CCC1CCCCN1C(=O)c1ccc([N+](=O)[O-])o1` (stereo not drawn) gave V-ATPase pH -3, tim10-1 inh 54*, TIM10 inh 38, SKKanGAS inh -4, PfHsp90 yeast 2 30, tim23-1 inh 44 and tim10-1 confirm 35*.
`Fc1ccc(Nc2ncnc3sc4c(c23)CCC4)cc1` gave V-ATPase pH -5, tim10-1 inh 43*, TIM10 inh 21, SKKanGAS inh 3, PfHsp90 yeast 2 17, tim23-1 inh 47 and tim10-1 confirm 28.
`CC(C)(C)CC(C)(C)c1ccc(OCCOCC[N+](C)(C)Cc2ccccc2)cc1` gave V-ATPase pH 2, tim10-1 inh 42*, TIM10 inh 14, PfHsp90 yeast 2 -41, tim23-1 inh 28 and tim10-1 confirm -9.
O=C(Nc1ccc(NC(=S)NC(=O)c2cccs2)cc1)c1ccccc1 was read as V-ATPase pH -1, tim10-1 inh -23, TIM10 inh -15, SKKanGAS inh 4, PfHsp90 yeast 2 6 and tim23-1 inh 2.
`CO/N=C/c1ccc(N2CCN(C(=O)c3cccc(C(F)(F)F)c3)CC2)c([N+](=O)[O-])c1` gave V-ATPase pH 3, tim10-1 inh 41*, TIM10 inh 27, SKKanGAS inh 10, PfHsp90 yeast 2 -16, tim23-1 inh 28 and tim10-1 confirm 26.
CC1CCN(C2=C(NS(=O)(=O)c3ccc(Cl)cc3)C(=O)c3ccccc3C2=O)CC1 was read as V-ATPase pH 2, tim10-1 inh 40*, TIM10 inh 28, SKKanGAS inh 26, PfHsp90 yeast 2 -10, tim23-1 inh 39 and tim10-1 confirm 29.
Screening CC[C@H](C)[C@H]1CNC(=S)N1CC1CCN(CC)CC1 returned V-ATPase pH -3.
`COc1cccc(OC)c1NC(=O)CN1CCC(NC(=O)c2cccc(F)c2)CC1` gave V-ATPase pH 4, tim10-1 inh -2, TIM10 inh -5, SKKanGAS inh 0, PfHsp90 yeast 2 6 and tim23-1 inh 14.
`N/C(=N\OC(=O)c1ccccc1)c1ccccn1` gave V-ATPase pH 5, tim10-1 inh 24, TIM10 inh 18, SKKanGAS inh 3, PfHsp90 yeast 2 34 and tim23-1 inh 33.
COC(=O)c1cn(-c2ccc(Cl)cc2)c(=O)c2ccccc12 was read as V-ATPase pH -2, tim10-1 inh 44*, TIM10 inh 25, SKKanGAS inh -5, PfHsp90 yeast 2 -22, tim23-1 inh 39 and tim10-1 confirm 29.
Screening Cc1ccc(NC(=O)c2ccc(NS(=O)(=O)c3ccc4[nH]c(=O)[nH]c4c3)cc2)nc1 returned V-ATPase pH -2, tim10-1 inh -13, TIM10 inh 2, SKKanGAS inh 10 and tim23-1 inh -8.
`CC(C)N1C(=O)C(Cc2nc3ccccc3c(=O)n2-c2ccccc2)c2ccccc21` (stereo not drawn) gave V-ATPase pH 0, tim10-1 inh 15, TIM10 inh 39, SKKanGAS inh 16, PfHsp90 yeast 2 -7 and tim23-1 inh 45.
For Cc1cc(NS(=O)(=O)c2ccc(C3CCCCC3)cc2)no1 the results were V-ATPase pH 1, tim10-1 inh 41*, TIM10 inh 13, SKKanGAS inh 15, PfHsp90 yeast 2 -134, tim23-1 inh 35 and tim10-1 confirm 20.
